The values below come from the supplement of paper PMC6522484.

± gives the standard deviation of the averaged measurements.

The test system of assay [1] is DLD1. Put plainly: cell viability (CellTiter-Glo) relative to plate median (fraction of plate median); higher = more viable cells. Conditions: 5 µM; treatment time 24 h; reporter: 7TFP. In a few lines: (§1)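 After seeding in 384-well plates, colorectal cancer cell lines carrying stable lentiviral TCF/Wnt firefly luciferase reporters (7TFP or TCF4/Wnt) were left 24 h. Library compounds were then added at a final 5 µM for 24 h. A Tecan F500 reader measured firefly luciferase or CellTiterGlo luminescence on parallel plates, with each well normalised to the plate median by webcellHTS2 (additive, no log transformation), and two independent replicates averaged.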

Another assay concerns HCT116. The description is as above. As to conditions: 5 µM; treatment time 24 h; reporter: TCF4/Wnt. The essentials:
as §1

In assay [2] the test system is SW480. Described as above. As to conditions: 5 µM; treatment time 24 h; reporter: 7TFP. In a few lines: as §1
Assay [3] relates to DLD1. In words: TCF/Wnt firefly luciferase reporter signal relative to plate median (fraction of plate median); higher = higher Wnt reporter signal. As to conditions: 5 µM; treatment time 24 h; reporter: 7TFP. In a few lines:
as §1

In assay [4] the test system is SW480. The description is as above. Conditions: 5 µM; treatment time 24 h; reporter: 7TFP. The essentials:
as §1

As to `CCCN1C[C@H](CSC)C[C@@H]2c3cccc4[nH]cc(c34)C[C@H]21`, the cell viability with DLD1 [1] amounted to 0.934 ± 0.0057; with HCT116, 0.986 ± 0.049; with SW480 [2] it was 0.863 ± 0.086. Also, the entries for the “TCF/Wnt firefly luciferase reporter signal” value in the assay on DLD1 [3] and in the assay with SW480 [4] were 1 and 1.015 ± 0.0071, respectively.

Regarding `CCN1C[C@]2(COC)[C@H](O)C[C@H](OC)[C@@]34[C@@H]5C[C@@]6(O)[C@H](OC(=O)c7ccccc7)[C@@H]5[C@@](OC(C)=O)([C@@H]([C@H](OC)[C@H]23)[C@@H]14)[C@@H](O)[C@@H]6OC`, the cell viability in the assay on DLD1 [1] is 0.943 ± 0.066; in the assay with HCT116 it was 1.04 ± 0.05; in the assay with SW480 [2], 1.02 ± 0.06. Besides, the figures for the “TCF/Wnt firefly luciferase reporter signal” value in the assay with DLD1 [3] and in the assay with SW480 [4] were 0.931 ± 0.057 and 0.955 ± 0.19, respectively.

As for `COC[C@]12CN(C=O)[C@@H]3[C@@H]4[C@H](OC)[C@H]1[C@@]3([C@@H](OC)C[C@H]2O)[C@@H]1C[C@@]2(O)[C@H](OC(=O)c3ccccc3)[C@@H]1[C@]4(OC(C)=O)[C@@H](O)[C@@H]2OC`, the cell viability in the assay with DLD1 [1] turned out to be 1.01 ± 0.057; in the assay on HCT116, 1.17 ± 0.057; with SW480 [2] it was 1.05 ± 0.071. In addition, the “TCF/Wnt firefly luciferase reporter signal” value in the assay on DLD1 [3] was 0.934 ± 0.15; with SW480 [4], 1.02 ± 0.052.

`CC1=NCCc2c1[nH]c1cc(O)ccc21`: the cell viability with DLD1 [1] came to 0.971 ± 0.069; with HCT116, 1.01 ± 0.11; in the assay on SW480 [2], 1.02 ± 0.014. The “TCF/Wnt firefly luciferase reporter signal” value in the assay with DLD1 [3] was 1.02 ± 0.17; with SW480 [4], 0.988 ± 0.031.

For the compound `CC[C@@]1(O)C[C@H](O)c2c(cc3c(c2O)C(=O)c2c(O)ccc(O)c2C3=O)[C@H]1C(=O)OC`, the values for the cell viability with DLD1 [1], with HCT116 and in the assay on SW480 [2] were 1.02 ± 0.067, 1.05 ± 0.035 and 1.01 ± 0.03, respectively. In addition, the “TCF/Wnt firefly luciferase reporter signal” value was determined as 1.08 ± 0.021 with DLD1 [3] and 0.908 ± 0.12 in the assay on SW480 [4].

With `CCOP(=S)(OCC)Oc1ccc2c(C)c(Cl)c(=O)oc2c1`, the values for the cell viability in the assay on DLD1 [1], in the assay with HCT116 and in the assay with SW480 [2] were 0.989 ± 0.044, 0.983 ± 0.14 and 0.9335 ± 0.005, respectively. In addition, the “TCF/Wnt firefly luciferase reporter signal” value in the assay on DLD1 [3] was found to be 0.928 ± 0.04; in the assay on SW480 [4] it was 0.89 ± 0.012.

For `CC(=O)[O][Hg][c]1ccccc1`, the cell viability in the assay on DLD1 [1] was found to be 0.0442 ± 0.012; with HCT116 it was 0.0479 ± 0.031; in the assay on SW480 [2] it was 0.0258 ± 0.0048. The “TCF/Wnt firefly luciferase reporter signal” value in the assay with DLD1 [3] stood at 0.0227 ± 0.0033; in the assay on SW480 [4], 0.0222 ± 0.0026.

Take `C[C@]12CC[C@H](Cl)C[C@@H]1CC[C@@H]1[C@@H]2CC[C@]2(C)C(=O)CC[C@@H]12` [3beta-CHLOROANDROSTANONE]: the values for the cell viability with DLD1 [1], in the assay on HCT116 and with SW480 [2] were 1.08 ± 0.05, 0.981 ± 0.041 and 1.06 ± 0.071, respectively. Moreover, the entries for the “TCF/Wnt firefly luciferase reporter signal” value in the assay with DLD1 [3] and with SW480 [4] were 1.07 ± 0.13 and 1.115 ± 0.0071, respectively.

Take `C[N+]1(C)CCCC(OC(=O)C(O)(c2ccccc2)c2ccccc2)C1` (stereo not given): the cell viability in the assay on DLD1 [1] is 0.965 ± 0.036; with HCT116 it was 0.936 ± 0.063; with SW480 [2], 1.01 ± 0.014. The “TCF/Wnt firefly luciferase reporter signal” value in the assay with DLD1 [3] stood at 1.05 ± 0.014; in the assay with SW480 [4], 0.957 ± 0.043.

For the compound `CC(=O)OCC1=C(C(=O)O)N2C(=O)[C@@H](NC(=O)CCC[C@@H](N)C(=O)O)[C@H]2SC1`, the cell viability was 0.955 ± 0.13 with DLD1 [1], 0.906 ± 0.13 in the assay with HCT116 and 0.9165 ± 0.0064 with SW480 [2]. For the same compound, the results for the “TCF/Wnt firefly luciferase reporter signal” value with DLD1 [3] and in the assay on SW480 [4] were 1.175 ± 0.0071 and 1.09 ± 0.05, respectively.

Take `C[CH2][Hg][S]c1ccccc1C(=O)[O-].[Na+]`: the cell viability stood at 0.303 ± 0.39 in the assay with DLD1 [1], 0.378 ± 0.36 in the assay on HCT116 and 0.0225 ± 0.0017 with SW480 [2]. Further, the “TCF/Wnt firefly luciferase reporter signal” value is 0.274 ± 0.37 in the assay with DLD1 [3] and 0.0216 ± 0.0027 in the assay with SW480 [4].

Turning to `c1cncc([C@@H]2CCCCN2)c1`, the cell viability came to 0.993 ± 0.011 in the assay with DLD1 [1], 0.952 ± 0.17 in the assay with HCT116 and 0.9635 ± 0.0078 with SW480 [2]. Also, the “TCF/Wnt firefly luciferase reporter signal” value was 0.971 ± 0.11 in the assay on DLD1 [3] and 0.927 ± 0.044 in the assay on SW480 [4].

Take `CC1=C2[C@H]3OC(=O)[C@@H](C)[C@@H]3CC[C@@]2(C)C=CC1=O`: the cell viability in the assay on DLD1 [1] was 1.08 ± 0.15; in the assay with HCT116, 1.06 ± 0.078; in the assay on SW480 [2], 1.03 ± 0.043. Further, the figures for the “TCF/Wnt firefly luciferase reporter signal” value in the assay on DLD1 [3] and in the assay with SW480 [4] were 0.968 ± 0.026 and 1.06 ± 0.12, respectively.

`CC1=C(O)C(=O)C=C2C1=CC=C1[C@@]2(C)CC[C@@]2(C)[C@@H]3C[C@](C)(C(=O)O)CC[C@]3(C)CC[C@]12C`: the figures for the cell viability in the assay with DLD1 [1], with HCT116 and in the assay with SW480 [2] were 0.801 ± 0.11, 0.837 ± 0.065 and 1 ± 0.012, respectively. Moreover, the “TCF/Wnt firefly luciferase reporter signal” value in the assay on DLD1 [3] turned out to be 0.863 ± 0.083; in the assay on SW480 [4], 0.787 ± 0.12.
